Results published in PubChem BioAssay AID1626 (SRMLSC, 2009).
In all, about 220,000 compounds went through this assay and about 2,000 (0.91%) were called active. Not shown: some 2% with an inconclusive outcome. Rule as the data show it: inconclusive = inhibition above about 80% without an active follow-up result; inactive = below that; test concentration not stated here. A selection follows. Entries with a potency or affinity are not part of this list.

experiment: M. tuberculosis H37Rv growth inhibitors, H37Rv strain (AID 1626); conditions: active compounds read high, concentration not given here;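 also: bacteria incubated seven days before Alamar blue readout; 0% = bacteria only wells and 100% = bacteria with antibiotic wells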

Row | Structure (SMILES) | inhibition
1 | CCOc1ccccc1N(CC(=O)NCc1ccccc1)C(=O)CCC(=O)Nc1cc(C)ccn1 | -1.77% (inactive)
2 | Cc1cc(NCCCN2CCOCC2)n2c(nc3ccccc32)c1C#N | -4.69% (inactive)
3 | CC1=C(C(=O)OC(C)C)C(c2cccs2)n2ncnc2N1 (stereo not drawn) | 7.3% (inactive)
4 | CC(=O)Nc1ccc(C(=O)/C=C/c2ccco2)cc1 | -0.44% (inactive)
5 | O=C(/C=C\c1ccco1)c1ccc(NC(=O)c2ccco2)cc1 | -2.87% (inactive)
6 | COCCCNC(=S)N(Cc1ccccc1)Cc1nc2ccccc2c(=O)[nH]1 | -7.77% (inactive)
7 | NC(=O)C(=CNc1nc(-c2ccc(Cl)c(Cl)c2)cs1)C(N)=O | -3.81% (inactive)
8 | OC1=C(O)c2nc3cc(C(F)(F)F)ccc3nc21 | -3.35% (inactive)
9 | COc1ccc(NCc2ccc([N+](=O)[O-])s2)c(OC)c1 | 79.8% (inactive)
10 | COc1cccc(NCc2ccc([N+](=O)[O-])s2)c1 | 15.2% (inactive)
11 | CC(C)COC(=O)c1ccc(NC(=O)C2C3C=CC(C3)C2C(=O)O)cc1 (stereo not drawn) | 58.1% (inactive)
12 | CCCCNC(=O)c1ccc(NC(=O)C2CCCO2)cc1 (stereo not drawn) | 0.89% (inactive)
13 | COC(=O)c1ccc(NC(=O)c2ccc(NC(=O)C3CCCO3)cc2)cc1 (stereo not drawn) | 10.1% (inactive)
14 | COC(=O)c1ccc(NC(=O)C2C3C=CC(O3)C2C(=O)O)cc1 (stereo not drawn) | -12.1% (inactive)
15 | NC(=O)c1ccc(NC(=O)C2CCCO2)cc1 (stereo not drawn) | -8.76% (inactive)
16 | CCOC(=O)c1cc(NC(=O)C2CCCO2)cc(C(=O)OCC)c1 (stereo not drawn) | 3.41% (inactive)
17 | COC(=O)c1ccc(NC(=O)C2CCCO2)cc1 (stereo not drawn) | -10.3% (inactive)
18 | CCCCNS(=O)(=O)c1ccc(NC(=O)C2CCCO2)cc1 (stereo not drawn) | 6.1% (inactive)
19 | Cn1ncc(C#N)c1NC(=O)C1CC(c2ccc(Cl)c(Cl)c2)=NO1 (stereo not drawn) | -5.17% (inactive)
20 | COC(=O)c1[nH]c2ccccc2c1NC(=O)CN1CC(C)OC(C)C1 (stereo not drawn) | -0.75% (inactive)
21 | CCOC(=O)N1CCN(C(=O)Cc2ccc(C)cc2)CC1 | -3.57% (inactive)
22 | CN(C)C(CNC(=S)Nc1ccccc1Cl)c1cccnc1 (stereo not drawn) | 7.94% (inactive)
23 | CCOC(=O)c1ccc(NC(=O)C(=O)NCC2CCCO2)cc1 (stereo not drawn) | 65.4% (inactive)
24 | CCCCOC(=O)c1ccc(NC(=O)C(=O)NCC2CCCO2)cc1 (stereo not drawn) | 34.8% (inactive)
25 | COc1ccc(Br)c2oc(S)cc(=O)c12 | -4.76% (inactive)
26 | CCN(CC)C(=O)C1CCCN(Cc2ccc(F)c(F)c2)C1 (stereo not drawn) | -6.74% (inactive)
27 | CCC(CC)C(=O)Nc1ccc([N+](=O)[O-])cn1 | 1.14% (inactive)
28 | CCCc1nc(SCC(=O)Nc2cc(C)on2)c2c(=O)n(C)c(=O)n(C)c2n1 | 5.55% (inactive)
